MARV entry inh: Marburg virus entry inhibition; Marburg virus pseudotyped entry inhibition, cell reporter; Potency, µM (highest dose often 37.8 µM), for the others: at the top dose activity change, negative = inhibition, actives largely listed as inhibitors; 300,000 tested, 1.8% active; AID 540276; calls by dose curve; tested in HEK293 cells; further: potency means the concentration at half of the fitted maximal effect; on the % scale 0 is the no-effect control and ±100 the full control effect
LASV entry inh: inhibitors of Lassa virus binding or cell entry. Potency, µM (titrated, usually from 37.9 µM), for the others: top-dose activity change, negative = inhibition, usual class: inhibitors. Lassa virus pseudotype entry inhibition, cell reporter. 300,000 tested, 1.2% active; calls by dose curve; tested in HEK293 cells; further: potency means the concentration at half of the fitted maximal effect; on the % scale 0 is the no-effect control and ±100 the full control effect; nearly all actives have a fitted effect of over 50% in size
Pf growth 96h: P. falciparum growth inhibition at 96 hour, primary screen for plastid delayed-death inhibitors; P. falciparum luciferase reporter growth, 96 h; Potency, µM (series often up to 28.7 µM), for the others: at the highest dose activity change, negative = inhibition, most hits filed as inhibitors; 320,000 tested, 6.9% active; further: potency means the concentration at half of the fitted maximal effect; on the % scale 0 is the no-effect control and ±100 the full control effect
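P. falciparum expressing integrated firefly luciferase grown in erythrocytes (2% hematocrit, 0.05% parasitemia final) with compounds for 96 hours at 37 C, 5% CO2. Growth inhibition read as loss of luminescence after adding luciferase detection reagent.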
Cycloheximide cs: counter-screen hit for Shiga toxin inhibitors, cycloheximide; cell reporter, cycloheximide protein synthesis inhibition counterscreen; max response, %; 300,000 tested, 12% active; AID 2314; in the data active means max response mostly above about 13%, no sharp cut-off; inactive means mostly below about 14%; further: read at 38.3 µM for the half of the compounds with a filed dose; 0% is about no effect
Shiga inhibitor: inhibitors of Shiga toxin in Vero cells. Vero cells, Shiga toxin protein synthesis inhibition reporter. 290,000 tested, 9.2% active. inhibition, % at 38.7 µM; in the data active means inhibition mostly above about 28%, no sharp cut-off; inactive means mostly below about 43%; further: 0% is about no effect
Pf growth 48h: P. falciparum growth inhibition at 48 hours (one generation); P. falciparum luciferase growth in erythrocytes, 48 h; Potency, µM (top dose mostly 28.7 µM), without a hit: top-dose activity change, negative = inhibition, most hits filed as inhibitors; 310,000 tested, 5.9% active; further: potency means the concentration at half of the fitted maximal effect; on the % scale 0 is the no-effect control and ±100 the full control effect
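First compound was added to culture medium, then infected red cells at 0.1% parasitemia and 2% hematocrit (final). After incubation at 37 C under 5% CO2, luciferase detection reagent was dispensed and light output recorded.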
* hit, by the source's call; ? = inconclusive; . = no result given; ! = not confirmed by another sample; [ ] = another dose, or the depositor's remark. A selection: hits, their analogues and other compounds. The true share with any hit is near 19%. Unless noted, the call rests on the fitted dose curve; in most records, active means well fitted inhibition curve with a large enough effect; inconclusive means small, poorly fitted or top-dose-only effect, or another doubt; inactive means no such curve, though single readings can be large or run the other way.

SMILES	MARV entry inh	LASV entry inh	Pf growth 96h	Cycloheximide cs	Shiga inhibitor	Pf growth 48h
Cc1cc(NC(=O)Nc2cc(Cl)sc2Cl)no1	-10.8%	9.2%	24.4%	9.3	11.5	.
CN(C)S(=O)(=O)Oc1cccc(C(=O)Nc2ccc(Cl)cc2)c1	?	14.6µM*	471.3%	44.7*	152.8*	279.3%
CC(=O)N1CCN(c2nc(-c3ccco3)c3c(c2C#N)CC(C)(C)SC3)CC1	-21.4%	-16.9%	?	2.3	-12.3	?
CCOC(=O)Cc1csc(NC(=O)Nc2ccc(F)cc2)n1	?	?	-0.9%	11.7*	14.0	-27.9%
COc1ccc(NC(=O)CN2CCN(C3c4ccccc4-c4ccccc43)CC2)c(OC)c1	-10.9%	-19.9%	19.3%	-1.6	-5.9	?
COc1cc(-c2nc(S(=O)(=O)c3ccc(C)cc3)c(N(C)C)o2)cc(OC)c1OC	-2.4%	-23.7%	0.4%	-1.4	-11.0	-15.9%
CN(C)c1cc(NC(=O)CN2CCCC2)c2ccccc2n1	10µM*	5.9%[46.1 µM]	?	1.0	-11.3	?
COc1ccc(S(=O)(=O)n2ccc(-c3ccc(OCCN(C)c4ccccn4)cc3)n2)cc1	-4.5%	?	10.4µM*	5.7	-4.7	4.65µM*
COc1ccc(C(C(=O)NC2CCCCC2)N(C(=O)Cc2c[nH]c3ccccc23)c2ccc(NC(C)=O)cc2)cc1OC (stereo unspecified)	-9.6%	-35.3%	9.28µM*	-2.4	-12.7	10.4µM*
Cc1cc(NC(=O)CN2CCC(C)CC2)nc2c1c(=O)oc1ccccc12	-8.7%[46.1 µM]	?	.	.	.	.
CCOC(=O)/C=C(\C)Sc1cc(=O)oc2ccccc12	-28.5%	-16.9%	?	8.1	16.2	?
CC(C)(C)CC(C)(C)NC(=O)Nc1cccc([N+](=O)[O-])c1	.	.	0.8%	0.5	10.9	?
Cc1cc(NC(=O)c2cccc3ccccc23)cc(C)c1OCC(=O)N1CCOCC1	-3.5%	3.4%	16.9%	0.9	-7.6	.
C/C(=N\OCC(=O)Nc1ccccc1C(=O)O)c1cccs1	.	.	-1.3%	34.1*	98.4*	90.5%
Cc1ccn2c(NC(=O)c3cccc(Cl)c3)c(-c3ccccc3)nc2c1	?	-10.3%[46.1 µM]	.	.	.	.
Cc1cc(C)cc(-n2nnc(C(=O)NCc3ccc(Cl)cc3)c2N)c1	?	-2.9%	-19.2%	-1.9	4.0	?
O=C(Nc1ccc(S(=O)(=O)Nc2ncccn2)cc1)c1nn(Cc2ccccc2)c(=O)c2ccccc12	6.5%[46.1 µM]	12.0%	?	-4.9	-6.3	1.85µM*
COc1ccccc1C1=Nn2c(nnc2-c2ccccc2OC)SC1	.	.	.	8.9	-9.6	.
Cc1cccc(C(=O)Nc2cccc(C(=O)N/N=C/c3ccc4c(c3)OCO4)c2)c1	?	-16.0%	0.5%	39.7*	78.5*	23.3%
CCOC(=O)C1CCN(C(=O)C2CCN(c3nc4ccc(OC)cc4s3)CC2)CC1	?	?	10.4µM*	-3.6	28.8	?
COC(=O)c1ccc(CSc2nnc3ccc4ccccc4n23)cc1	-1.8%[46.1 µM]	-20.6%[46.1 µM]	.	.	.	.
Cc1cc(=O)c(C(=O)O)nn1-c1ccccc1C(F)(F)F	6.7%[46.1 µM]	-17.6%	0.0%	-0.7	0.6	6.5%
COc1ccccc1N1CCN(CC(O)COc2cccc3ccccc23)CC1 (stereo unspecified)	?	20.6µM*!	?	-0.8	-10.4	?
CC1Cc2ccccc2N1C(=O)c1nn(C)cc1Br (stereo unspecified)	?	-2.5%	-19.4%	9.3*	-1.5	17.6%
COc1ccc(NS(=O)(=O)c2c(C)cc(C)cc2C)cn1	-14.5%[46.1 µM]	-7.7%[46.1 µM]	11.5%	4.3	-20.8	13.6%
SMILES	MARV entry inh	LASV entry inh	Pf growth 96h	Cycloheximide cs	Shiga inhibitor	Pf growth 48h
CCc1ccc(C(=O)OCC(=O)NCCNC(=O)COC(=O)c2ccc(CC)cc2)cc1	13.1%	-2.6%	29.2%	1.5	-5.8	1.2%
CCOC(=O)c1csc(NC(=O)c2ccc(N3C(=O)CCC3=O)cc2)n1	3.2%[46.1 µM]	3.1%[46.1 µM]	15.1%	1.5	15.7	-14.9%
O=C(O)c1cc(-c2ccc3c(c2)OCO3)nc2ccc(Cl)cc12	?	-10.3%	12.7%	8.3	29.7	28.1%
O=C(c1ccc(N2CCOCC2)c([N+](=O)[O-])c1)N1CCN(c2ccccc2)CC1	-22.8%[46.1 µM]	?	.	.	.	.
O=C(O)c1ccc(C=C(c2nc3ccccc3s2)c2nc3ccccc3s2)cc1	-7.0%[46.1 µM]	?	-3.6%	7.5	-2.5	14.0%
C=CCn1cc(C(=O)NCC2CCCO2)c(=O)c2cc(S(=O)(=O)N3CCCCCC3)ccc21 (stereo unspecified)	?	-1.8%	3.6%	-4.8	-13.9	11.7µM*
Cc1nc(NC(=O)COC(=O)C2=NNC(=O)CC2)c(Cl)cc1Cl	?	?	23.9%	-1.6	-11.0	3.0%
CCCCNC(=O)Nc1cnn(CC)c1C(N)=O	-4.6%	1.9%	-4.7%	-1.0	-8.1	20.0%
CS(=O)(=O)c1ccc2nc(NC(=O)c3cccc(Cl)c3)sc2c1	?	?	-3.3%	4.8	29.9	1.5%

Screening data deposited in PubChem BioAssay by National Center for Advancing Translational Sciences (NCATS).
